# Assay results published in PubChem BioAssay (NCATS).
# Records with an inconclusive call do not appear. Entries that show only a call come without a potency. A number with no mark means an inactive call. Activity calls are given as the source filed them. Calls follow the shape of the dose curve; as a rule, active = well fitted curve in the direction sought with a large enough effect; inconclusive = small, poorly fitted or top-dose-only effect, or another doubt; inactive = no such curve, though single readings can be large; an effect the other way counts as inactive or inconclusive.
# Assays:
# HaCat [1] = assay: Cytotoxic Profiling of Annotated Libraries Using Quantitative High-Throughput Screening (AID 1296008); details: Five cell lines viability, CellTiter-Glo ATP luminescence, 48-72 h; max response: stronger effect = lower value; also: nearly all actives have a fitted effect of over 60% in size
# Method in brief: (§1)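 Cytotoxicity was measured as CellTiter-Glo ATP luminescence, read after 10 min at room temperature. Compound treatment of the cells lasted 48 or 72 hr at 37 degrees Celsius in a qHTS format.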
# KB-3-1 = assay: as above; details: Five cell lines viability, CellTiter-Glo ATP luminescence, 48-72 h; max response: stronger effect = lower value
# Method in brief: as §1
# MCC-13 = assay: qHTS assay to identify novel small-molecules to repurpose for Merkel cell carcinoma treatment (AID 1296009); details: MCC and control cell lines, CellTiter-Glo viability, 72 h; series mostly up to 46 µM; also: nearly all actives have a fitted effect of over 60% in size
# Method in brief: (§2)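 Cell viability measured by CellTiter-Glo following 72 hr compound treatment at 37 degree celsius, with NPC and MIPE libraries tested in 8- and 11-point concentration series.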
# MCC-26 = assay: as above; details: MCC and control cell lines, CellTiter-Glo viability, 72 h; series mostly up to 46 µM
# Method in brief: as §2
# WaGa = assay: as above; details: MCC and control cell lines, CellTiter-Glo viability, 72 h; series mostly up to 46 µM
# Method in brief: as §2
# C33A = assay: Primary qHTS to identify gynecologic anti-cancer compounds using libraries of approved drugs and bioactive compounds (AID 1345084); details: Gynecologic cancer cell panel viability, ATPlite luminescence, 48 h; series mostly up to 57.5 µM; also: nearly all actives have a fitted effect of over 55% in size
# Method in brief: (§3)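 Cells, 1,000 per well, were allowed to settle for 16 h at 37 C before compound addition. Five concentrations were tested for 48 h, and viability was read by ATPlite luminescence after 15 min at room temperature.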
# CAOV3 = assay: as above; details: Gynecologic cancer cell panel viability, ATPlite luminescence, 48 h; series mostly up to 57.5 µM
# Method in brief: as §3
# CRL-7250 = normal cell line; assay: qHTS assay to identify novel small-molecules to repurpose for Merkel cell carcinoma treatment (AID 1296009); details: MCC and control cell lines, CellTiter-Glo viability, 72 h; at 44.8 µM (top of the series) unless noted; also: nearly all actives have a fitted effect of over 60% in size
# Method in brief: as §2
# TAB113 = assay: qHTS profiling for inhibitors of Plasmodium falciparum proliferation (AID 504749); also: nearly all actives have a fitted effect of over 60% in size; details: P. falciparum in erythrocytes, SYBR Green DNA, 72 h; series mostly up to 28.7 µM
# Method in brief: (§4)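 In a 72 h erythrocytic culture (37 C, humidified, 5% CO2) at 2.5% hematocrit and 0.3% starting parasitemia, compounds were tested; SYBR Green I in detergent lysis buffer stained parasite DNA overnight.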
# TAB165 = assay: as above; details: P. falciparum in erythrocytes, SYBR Green DNA, 72 h; series mostly up to 28.7 µM
# Method in brief: as §4
# W2 = assay: as above; details: P. falciparum in erythrocytes, SYBR Green DNA, 72 h; series mostly up to 28.7 µM
# Method in brief: as §4
# NIH3T3 = assay: Cytotoxic Profiling of Annotated Libraries Using Quantitative High-Throughput Screening (AID 1296008); details: Five cell lines viability, CellTiter-Glo ATP luminescence, 48-72 h; max response: stronger effect = lower value; also: nearly all actives have a fitted effect of over 60% in size
# Method in brief: as §1
# MKL-1 = assay: qHTS assay to identify novel small-molecules to repurpose for Merkel cell carcinoma treatment (AID 1296009); details: MCC and control cell lines, CellTiter-Glo viability, 72 h; series mostly up to 46 µM; also: nearly all actives have a fitted effect of over 60% in size
# Method in brief: as §2
# MKL-2 = assay: as above; details: MCC and control cell lines, CellTiter-Glo viability, 72 h; series mostly up to 46 µM
# Method in brief: as §2
# UISO = assay: as above; details: MCC and control cell lines, CellTiter-Glo viability, 72 h; series mostly up to 46 µM
# Method in brief: as §2
# HACAT [2] = assay: as above; details: MCC and control cell lines, CellTiter-Glo viability, 72 h; at 44.8 µM (top of the series) unless noted
# Method in brief: as §2
# Potency is read from the fitted curve at half-maximal effect.
structure (smiles),measurement,setting,value
CCCCCCCCc1ccc(O)cc1,Potency,HaCat [1],24.6 µM (active)
same,max response,KB-3-1,-0.951%
same,Potency,MCC-13,inactive
same,Potency,MCC-26,inactive
same,Potency,WaGa,43.7 µM (active)
same,Potency,C33A,25.1 µM (active)
same,Potency,CAOV3,inactive
O=C(O)[C@H](Cc1c[nH]c2ccccc12)N1C(=O)c2ccccc2C1=O,outcome,CRL-7250,inactive [at 92 µM]
CC(C)NC(C)Cc1ccc(I)cc1 (centres undefined),Potency,TAB113,inactive
same,Potency,TAB165,inactive
same,Potency,W2,10.7 µM (active)
same,max response,KB-3-1,2.96%
C[C@@H]1CN(c2c(F)c(N)c3c(=O)c(C(=O)O)cn(C4CC4)c3c2F)C[C@H](C)N1,outcome,CRL-7250,inactive [at 17.4 µM]
O=C(Nc1cccc(C2=NCCN2)c1)Nc1cccc(C2=NCCN2)c1,outcome,CRL-7250,inactive [at 17.4 µM]
COc1ccc(CCN(C)CCCOc2ccc(S(=O)(=O)c3[nH]c4ccccc4c3C(C)C)cc2)cc1OC,outcome,CRL-7250,inactive
CC(=Cc1csc(C)n1)[C@@H]1C[C@H]2O[C@@H]2CCC[C@H](C)[C@@H](O)[C@@H](C)C(=O)C(C)(C)[C@@H](O)CC(=O)O1,max response,HaCat [1],-20.3%
same,Potency,KB-3-1,0.0004 µM (active)
same,max response,NIH3T3,-77%
same,Potency,MKL-1,inactive
same,Potency,MKL-2,inactive
same,Potency,UISO,inactive
same,Potency,WaGa,inactive
CC(C)(C)C(O)/C=C/c1ccc2c(c1)OCO2 (centres undefined),outcome,CRL-7250,inactive
CC(C)[C@H]1C(=O)N[C@H](CO)Cc2c[nH]c3cccc(c23)N1C,max response,HaCat [1],-1.9%
same,max response,KB-3-1,9.88%
same,max response,NIH3T3,-1.36%
same,Potency,MCC-13,inactive
same,Potency,MCC-26,inactive
same,Potency,MKL-1,inactive
same,Potency,MKL-2,inactive
same,Potency,WaGa,inactive
COc1ccc(CCN2CCN(CCCc3ccccc3)CC2)cc1OC,outcome,CRL-7250,inactive
CC(=O)Nc1ccc(O)cc1,outcome,CRL-7250,inactive
COc1ccc2cc(CCC(C)=O)ccc2c1,outcome,CRL-7250,inactive
c1ccc(C2(c3ccccc3)CC2C2=NCCN2)cc1 (centres undefined),Potency,TAB113,inactive
same,Potency,TAB165,inactive
same,max response,KB-3-1,-1.25%
CCc1c(C)[nH]c2c1C(=O)C(CN1CCOCC1)CC2 (centres undefined),outcome,CRL-7250,inactive
c1ccc(CCCN2CCN(CCOC(c3ccccc3)c3ccccc3)CC2)cc1,Potency,NIH3T3,16.6 µM (active)
same,Potency,MCC-13,inactive
same,Potency,MCC-26,inactive
same,Potency,MKL-1,inactive
same,Potency,MKL-2,20.9 µM (active)
O=S(=O)(c1ccc(Cl)cc1)c1ccc(Cl)cc1,max response,KB-3-1,-10.2%
same,max response,NIH3T3,-7.95%
same,Potency,MCC-13,inactive
same,Potency,MCC-26,inactive
same,Potency,MKL-1,inactive
same,Potency,UISO,inactive
same,Potency,C33A,inactive
CCN(CC)CCNC(=O)c1ccc(NC(C)=O)cc1,outcome,CRL-7250,inactive
C=CCC1=C(C)C(OC(=O)C2C(C=C(C)C)C2(C)C)CC1=O (centres undefined),outcome,HaCat [1],inactive
same,max response,KB-3-1,-7.18%
same,outcome,HACAT [2],inactive [at 92 µM]
same,Potency,MCC-13,inactive
same,Potency,C33A,inactive
CCCN1CCC[C@H](c2cccc(O)c2)C1,Potency,TAB113,inactive
same,Potency,TAB165,inactive
same,Potency,W2,15.1 µM (active)
same,max response,KB-3-1,0.305%
CC(C)OC(=O)C1=CN(C(=O)c2ccc(F)c(F)c2)CC(C)(C)c2c1[nH]c1ccccc21,outcome,CRL-7250,inactive
CCOC(=O)C(=O)CCCCCCl,outcome,CRL-7250,inactive
CC1=NN(c2ccccc2)C(=O)C1,outcome,CRL-7250,inactive
ClC1=C(Cl)[C@]2(Cl)[C@@H]3[C@@H]4C[C@@H]([C@H]5O[C@@H]45)[C@@H]3[C@@]1(Cl)C2(Cl)Cl,max response,KB-3-1,13.3%
same,Potency,MCC-13,inactive
same,Potency,MCC-26,inactive
same,Potency,MKL-1,inactive
same,Potency,MKL-2,inactive
same,Potency,C33A,inactive
NC(=O)CN1CC(O)CC1=O (centres undefined),Potency,TAB113,inactive
same,Potency,TAB165,inactive
same,Potency,W2,inactive
same,max response,KB-3-1,3.82%
COc1cc2c(cc1OC)C(=O)CC2,outcome,CRL-7250,inactive
CCCn1c(=O)c2[nH]c(C34CC5CC3C[C@@H](C5)C4)nc2n(CCC)c1=O,outcome,CRL-7250,inactive
CN[C@@H]1C[C@@H](c2ccc(Cl)c(Cl)c2)c2ccccc21,Potency,TAB113,inactive
same,Potency,W2,4.78 µM (active)
same,max response,KB-3-1,-9.15%
COC[C@H]1OC(=O)c2coc3c2[C@@]1(C)C1=C(C3=O)[C@@H]2CC[C@H](O)[C@@]2(C)C[C@@H]1OC(C)=O,max response,HaCat [1],-14.2%
same,max response,KB-3-1,-14.9%
same,Potency,NIH3T3,16.6 µM (active)
same,Potency,MCC-13,inactive
same,Potency,MCC-26,inactive
same,Potency,MKL-2,8.33 µM (active)
same,Potency,WaGa,10.5 µM (active)
CCCCc1ccc(C(=O)O)nc1,Potency,TAB113,inactive
same,Potency,TAB165,inactive
same,Potency,W2,inactive
same,max response,KB-3-1,2.2%
CCOc1cc(C(=O)Nc2ccc(Cl)c(-c3nc4ccccc4[nH]3)c2)cc(OCC)c1OCC,outcome,CRL-7250,inactive
CC(C)(C)c1cc(C(C)(C)C)c(NC(=O)c2c[nH]c3ccccc3c2=O)cc1O,outcome,CRL-7250,inactive
CC(=CCCC1=CCC(C2=CC(=O)OC2O)OC1O)CCC1=C(C)CCCC1(C)C (centres undefined),max response,HaCat [1],-18.3%
same,max response,KB-3-1,-6.74%
same,max response,NIH3T3,-0.889%
same,Potency,MCC-13,inactive
same,Potency,MCC-26,inactive
same,Potency,MKL-1,inactive
same,Potency,MKL-2,inactive
same,Potency,UISO,inactive
same,Potency,WaGa,inactive
CN1C2CCC1CC(OC(=O)c1cc(Cl)cc(Cl)c1)C2 (centres undefined),Potency,TAB113,inactive
same,Potency,TAB165,inactive
same,Potency,W2,10.7 µM (active)
C=CCN1CC[C@]23CCCCC2[C@H]1Cc1ccc(O)cc13 (some centres undefined),Potency,TAB113,inactive
same,Potency,TAB165,inactive
CN1[C@H]2CC(O)C[C@H]1[C@H]1O[C@H]12 (some centres undefined),Potency,MCC-13,inactive
same,Potency,MCC-26,inactive
same,Potency,MKL-1,inactive
same,Potency,MKL-2,inactive
same,Potency,WaGa,inactive
COc1ccc(C(c2ccc(OC)cc2)C(Cl)(Cl)Cl)cc1,Potency,MCC-13,inactive
same,Potency,MCC-26,inactive
Nc1ccc([N+](=O)[O-])cc1,Potency,CAOV3,inactive
O=C(O)CCCOc1ccc(Cl)cc1Cl,Potency,CAOV3,inactive
